For 15 molecules, outcome results are on record in PubChem BioAssay AID651899 (Broad Institute, 2012).

Structures are written as SMILES. Results with a measured potency or affinity are listed apart. Calls of active or inactive are those of the source. The rule behind the calls is not given here.

This assay in a line: HEK293 cell viability loss – plate reader, cherry-pick, cytotoxicity control, dose response (AID 651899).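 Note: cells exposed to compound for 48 hours.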 The note with it: series mostly up to 26 µM.
Regarding `C[C@H](CO)N1C[C@H](C)[C@@H](CN(C)Cc2ccc3c(c2)OCO3)Oc2ccc(NC(=O)Cn3cnnn3)cc2CC1=O`, the outcome was inactive.

Consider `CN1c2ccc(-c3cccc(F)c3)cc2[C@H]2[C@H](CCN2C(=O)c2ccc3c(c2)OCO3)[C@H]1CO`, for which the call was inactive.

As for `CCc1c(C(=O)NCCc2ccc(OC)c(OC)c2)[nH]c(C)c1C(C)=O`, the result was inactive.

In the case of `Cc1ccc(-c2nn(CCC(=O)Nc3cccnc3)c(=O)c3ccccc23)cc1`, the result was inactive.

In the case of `CC(=O)c1ccc(C(=O)N2CCCC(CO)(Cc3ccccc3C)C2)s1` (stereo not given), the molecule was called inactive.

Regarding `CCC(CO)[n+]1c(C)cc(/C=C2\Sc3ccccc3N2Cc2ccccc2)cc1C` (stereo not given), the result was inactive.

For `COc1ccc(C(=O)C2CCCN(C(=O)c3ccc(C(C)=O)s3)C2)c(C)c1` (stereo not given), the molecule was classed as inactive.

On to `O=C(Nc1cccnc1)c1cc2nc(C3CC3)cc(C(F)(F)F)n2n1`, for which the molecule was called inactive.

In the case of `CCCOc1ccc2c3c(c(=O)oc2c1OCCC)CCC3`, the result was inactive.

As to `O=C(NC1CCCc2c1cnn2-c1cc(F)cc(F)c1)c1ccc[n+]([O-])c1` (stereo not given), the result was inactive.

Regarding `O=C(Nc1ccc2nccnc2c1)c1cnccn1`, the outcome was inactive.

`CNC(=O)C[C@H]1CC[C@@H]2[C@H](COC[C@@H](O)CN2C(=O)Nc2ccc3c(c2)OCO3)O1`: the molecule was called inactive.

For `COc1ccc(NC2CCCN(C(=O)c3ccc(C(C)=O)s3)C2)cc1` (stereo not given), the molecule was called inactive.

`COCCNC(=O)C[C@@H]1CC[C@@H]2[C@H](COc3ccc(NC(=O)Nc4cccc(F)c4)cc3C(=O)N2C)O1`: the outcome was inactive.

Turning to `COc1cccc(-c2ccc3c(c2)[C@H]2[C@H](CCN2C(=O)C2CCC2)[C@@H](CO)N3)c1`, the molecule was called inactive.
